Results reported in PubChem BioAssay AID1845227 (National Center for Advancing Translational Sciences (NCATS), 2023).
Inconclusive results are not listed. Active and inactive are the calls of the source. Calls come from the whole dose curve; as a rule, active = well fitted inhibition curve with a large enough effect; inconclusive = small, poorly fitted or top-dose-only effect; inactive = no such curve, though single readings can be large or run the other way.
Potency is the fitted concentration of half-maximal effect.
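Throughout, for activity change, negative = inhibition: 0% = DMSO and -100% = no enzyme control.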

Each molecule was assayed against Luciferin 4-monooxygenase (Photinus pyralis) (UniProt P08659) (assay: Confirmatory firefly luciferase (FLuc) qHTS assay for identification of artifact compounds). Conditions: purified FLuc enzyme, luminescence, 5 min; series mostly up to 38.9 µM; activity change, negative = inhibition: at the top concentration.
Outline: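 Compounds were preincubated 15 min at room temperature with 10 uM D-luciferin and 10 uM ATP in Tris acetate pH 7.6. 10 nM Photinus pyralis luciferase was then added, and luminescence was read after 5 min.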
With `Cc1nc(-c2ccc(Cl)cc2)sc1CCNC(=O)c1ccco1` the “activity change, negative = inhibition” value was -17.5% (inactive). In the case of `COc1ccc(CNC(=O)C(C)n2nc(C)c3c(C)n(-c4ccccc4)nc3c2=O)c(OC)c1` (stereo not drawn), the “activity change, negative = inhibition” value is reported as -3.65% (inactive). With `NC(=O)c1ccc(-c2noc(-c3cccc(Cl)c3)n2)cc1` the “activity change, negative = inhibition” value was -7.53% (inactive). For `O=C=Nc1ccc(Cc2ccc(N=C=O)cc2)cc1`, the “activity change, negative = inhibition” value was 5.75% (inactive). In the case of `CC(CCc1ccccc1)NC(=O)Cn1c(=O)nc(-c2ccccc2F)c2cc(Cl)ccc21` (stereo not drawn), the “activity change, negative = inhibition” value is reported as -4.2% (inactive). In the case of `Cc1ccc(Nc2c(-c3ccc(C)cc3)nc3c(C)cccn23)cc1`, the “activity change, negative = inhibition” value is reported as -2.92% (inactive). For `CCC(Sc1ncc(S(=O)(=O)c2ccc(Cl)cc2)c(=O)[nH]1)C(=O)Nc1ccc(OC)cc1` (stereo not drawn), the “activity change, negative = inhibition” value was 1.34% (inactive). `O=C(Nc1nnc(-c2ccncc2)s1)Nc1cccc2ccccc12` was tested, and the “activity change, negative = inhibition” value was 11.8% (inactive). `COc1ccc(NC(=O)C(C)n2nc(-c3cc(C)ccc3C)c3c(c2=O)CCCC3)cc1` (stereo not drawn) was tested, and the “activity change, negative = inhibition” value was 10.7% (inactive). With `COc1ccc(OC(=O)c2nc(SCc3ccccc3C)ncc2Cl)cc1` the “activity change, negative = inhibition” value was 10.8% (inactive). `CCOC(=O)c1ccc(N2C(=O)c3n[nH]c(-c4ccco4)c3C2c2ccc(C)cc2)cc1` (stereo not drawn) was tested, and the “activity change, negative = inhibition” value was -2.41% (inactive). In the case of `CC(C)Nc1ccc(-c2nc(-c3ccccn3)no2)cc1[N+](=O)[O-]`, the Potency is reported as 3.44 µM (active). For `Nc1ccc(F)cc1F`, the “activity change, negative = inhibition” value was -3.57% (inactive). For `O=C1C(c2ccc(F)cc2)N(CCc2ccc(Cl)cc2)C(=O)CN1C1CCCCC1` (stereo not drawn), the “activity change, negative = inhibition” value was 1.88% (inactive). With `COc1ccc(-n2c(=O)c3ccc(C(=O)NCc4ccc(C)cc4)cc3n(Cc3ccc(Cl)cc3)c2=O)cc1` the “activity change, negative = inhibition” value was 10.2% (inactive). In the case of `COc1ccc(C(=O)Nc2noc3ccccc23)cc1`, the Potency is reported as 0.864 µM (active). `Cc1ccc(Nc2c(-c3ccsc3)nc3cccc(C)n23)cc1` was tested, and the “activity change, negative = inhibition” value was -11.5% (inactive). With `Cc1cn2c(=O)cc(COC(=O)c3cccc(NC(=O)c4ccccc4C)c3)nc2s1` the “activity change, negative = inhibition” value was -5.59% (inactive). For `COc1ccc(NC(=O)c2ncoc2-c2ccco2)cc1Cl`, the “activity change, negative = inhibition” value was -4.3% (inactive). `O=c1cc(-c2ccc(O)c(O)c2)oc2cc(O[C@@H]3O[C@@H](CO)[C@@H](O)[C@@H](O)[C@H]3O)cc(O)c12` was tested, and the “activity change, negative = inhibition” value was 6.06% (inactive). `CCOc1ccccc1NC(=O)N(Cc1ccc(C)o1)C1CCN(C(C)=O)CC1` was tested, and the “activity change, negative = inhibition” value was 8.24% (inactive). In the case of `COc1ccc(C(=O)Nc2ccc3oc(-c4cccnc4)nc3c2)cc1`, the “activity change, negative = inhibition” value is reported as 1.55% (inactive). With `Cc1cc(NC(=O)c2cccnc2)cc(-c2nc3cc(Cl)ccc3o2)c1O` the “activity change, negative = inhibition” value was -1.99% (inactive). In the case of `COc1ccc(-c2c3c(=O)n(C)c(=O)n(C)c3c3n2-c2ccccc2NC3c2ccccc2OC)cc1` (stereo not drawn), the “activity change, negative = inhibition” value is reported as -5.6% (inactive). For `CNc1cccc(S(=O)(=O)N2CCCN(S(=O)(=O)c3ccc4c(c3)OCCO4)CC2)c1`, the “activity change, negative = inhibition” value was -3.42% (inactive). In the case of `Cc1ccc(-c2nc3scc(CCNS(=O)(=O)c4ccc(F)c(C)c4)n3n2)cc1`, the “activity change, negative = inhibition” value is reported as -3.25% (inactive). For `COc1cc(Br)c(/C=C(\C#N)c2nc3ccccc3[nH]2)cc1OC`, the “activity change, negative = inhibition” value was 24.2% (inactive). With `CCC(=O)N1CCCc2cc(S(=O)(=O)N3CCC(C(=O)Nc4ccccc4CC)CC3)ccc21` the “activity change, negative = inhibition” value was 3.23% (inactive). In the case of `[O][C@H]1[C@@H](O)[C@@H](CO)O[C@@H](O[C@@H]2[C@@H]3OC[C@H]2O[C@H](O[C@@H]2[C@@H](O)[C@H](C[C@@H]4[C@@H]5OC[C@H]4O[CH][C@@H]5O)O[C@H](CO)[C@@H]2OS(=O)(=O)O)[C@@H]3OS(=O)(=O)O)[C@@H]1O`, the “activity change, negative = inhibition” value is reported as -2.24% (inactive). For `COc1ccc(NC(=O)C2CCCN(S(=O)(=O)c3cccc4nonc34)C2)cc1Cl` (stereo not drawn), the “activity change, negative = inhibition” value was 0.0129% (inactive). For `COc1ccc(CNC(=O)c2ccc(NC(=O)N3CCCCc4ccccc43)cc2)cc1`, the “activity change, negative = inhibition” value was 1.81% (inactive). `O=c1cc(-c2ccc(O)cc2)oc2cc(O[C@@H]3O[C@H](CO)[C@H](O)[C@H](O)[C@H]3O)cc(O)c12` was tested, and the “activity change, negative = inhibition” value was 4.69% (inactive). With `Cc1ccc(C2C=C(c3ccccc3)Nc3nc(NS(=O)(=O)c4ccccc4)nn32)cc1` (stereo not drawn) the “activity change, negative = inhibition” value was -2.75% (inactive).
